Among all 27,000 compounds or so, about 120 (0.44%) were called active. This excerpt belongs to a sample that is enriched for actives. A number with no mark means an inactive call. Cut-off read from the data, not from the text of the source: active = inhibition above about 20%; inconclusive = no clear call, values can overlap the other calls; inactive = below that.
These compounds were tested against Serine/threonine-protein kinase 33 (Homo sapiens) (UniProt Q9BYT3) (assay: STK33 kinase inhibitors, primary screen, biochemical, luminescence, ADP-Glo, MBP substrate (AID 2322)). Conditions: at 12.5 µM, stronger effect = higher value.
Chain of Serine/threonine-protein kinase 33 (Homo sapiens) (Q9BYT3 whole entry, looked up): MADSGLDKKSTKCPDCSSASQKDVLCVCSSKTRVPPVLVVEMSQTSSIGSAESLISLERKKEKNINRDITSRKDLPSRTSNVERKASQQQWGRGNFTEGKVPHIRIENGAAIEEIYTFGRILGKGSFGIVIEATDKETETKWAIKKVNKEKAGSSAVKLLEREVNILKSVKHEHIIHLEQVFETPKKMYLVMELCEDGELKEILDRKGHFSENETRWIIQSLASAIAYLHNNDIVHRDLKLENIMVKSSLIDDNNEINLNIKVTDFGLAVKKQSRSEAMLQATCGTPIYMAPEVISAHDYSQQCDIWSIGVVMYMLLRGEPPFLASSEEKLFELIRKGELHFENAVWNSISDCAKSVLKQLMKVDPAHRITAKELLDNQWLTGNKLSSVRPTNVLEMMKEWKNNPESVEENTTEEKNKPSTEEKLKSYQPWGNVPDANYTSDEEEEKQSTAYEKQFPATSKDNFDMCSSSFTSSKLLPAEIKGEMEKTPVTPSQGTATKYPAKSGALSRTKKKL
Work on `CCc1cc(C(=O)OC)c(NC(=S)Nc2ccc(OC)cc2[N+](=O)[O-])s1` yielded an inhibition of 2.32%.
With `CN(CC(=O)Nc1ccc(C#N)cc1)S(=O)(=O)c1ccc(Cl)cc1` the inhibition was 4.42%.
`O=C1O[C@@H](c2ccccc2)[C@@H](c2ccccc2)N2[C@@H](c3ccccc3OCCO)[C@]3(C(=O)Nc4ccc(C#CC5(O)CCCCCC5)cc43)[C@@H](C(=O)N3CCN(c4ncccn4)CC3)[C@H]12` was tested, and the inhibition was 10.1%.
Compound `C=CCn1c2ccccc2c2nnc(SCC(=O)N3c4ccccc4Sc4ccccc43)nc21` has an inhibition of -0.993%.
For `C[C@H]1CN([C@@H](C)CO)C(=O)c2cc(NC(=O)Cc3cn(C)c4ccccc34)ccc2O[C@H]1CN(C)CC1CCCCC1`, the inhibition was 0.289%.
`Cc1ccnc(NC(c2cccc(Br)c2)c2ccc3ccc(C)nc3c2O)c1` (configuration not stated) gave an inhibition of -1.5%.
For `CCc1cc(Br)cc(C)c1NC(=O)CSc1nnc(-c2ccc(Cl)cc2)n1C`, the inhibition was 3.71%.
With `COc1ccc([Si](C)(C)[C@@H]2[C@@H](CCO)O[C@]3(C(=O)N(Cc4cccc(N5CCCCC5=O)c4)c4ccccc43)[C@H]2C)cc1` the inhibition was 2.11%.
For `COc1cc(/C=C2\Oc3cc(O)cc(O)c3C2=O)ccc1O`, the inhibition was 80.7% (active).
With `CCc1cc(C(=O)OC)c(NC(=O)CC2Sc3ccc(C(F)(F)F)cc3NC2=O)s1` (configuration not stated) the inhibition was 26.1% (active).
Work on `COc1cc2c(cc1NC(=O)CN(C)S(=O)(=O)c1ccc(Br)cc1)oc1ccccc12` yielded an inhibition of -2.44%.
With `C[C@H]1CN([C@@H](C)CO)C(=O)CCCn2nncc2CO[C@H]1CN(C)Cc1ccc2c(c1)OCO2` the inhibition was 5.15%.
Compound `COc1ccccc1NC(=O)c1c(NC(=O)c2cccnc2)sc(C)c1C` has an inhibition of 4.55%.
`COc1ccc(-c2cc(C(F)(F)F)n3nc(C(=O)NCCCN4CCOCC4)cc3n2)cc1OC` gave an inhibition of -3.3%.
Work on `C[C@H](CO)N1C[C@H](C)[C@H](CN(C)S(=O)(=O)c2ccccc2)Oc2ccc(NC(=O)Cn3cnnn3)cc2C1=O` yielded an inhibition of 1.24%.
`C[C@@H]1CCCCO[C@H](CN(C)C(=O)NC2CCCCC2)[C@@H](C)CN([C@H](C)CO)C(=O)c2cc(NS(=O)(=O)c3ccc(F)cc3)ccc2O1` showed an inhibition of -0.501%.
Compound `Cc1ccc(CN(C)C[C@H]2OCc3cn(nn3)CCCC(=O)N([C@@H](C)CO)C[C@H]2C)cc1` has an inhibition of 3.49%.
Work on `C[C@@H]1CN([C@H](C)CO)C(=O)Cc2cc(NC(=O)CCCN(C)C)ccc2O[C@H]1CN(C)S(=O)(=O)c1cccs1` yielded an inhibition of -0.927%.
`O=C(CCn1nc(-c2ccc(Cl)cc2)c2ccccc2c1=O)Nc1cccc(C(F)(F)F)c1` showed an inhibition of 0.989%.
Compound `Cc1ccc(NC(=O)CCCN2C(=O)c3ccccc3C2=O)cc1` has an inhibition of 0.883%.
`CC(C)c1ccc(OCC(O)Cn2cnc3ccccc32)cc1` (configuration not stated) gave an inhibition of 0.565%.
For `COC(=O)c1sccc1NC(=O)COc1cc(C)ccc1Cl`, the inhibition was 6.51%.
Compound `COC(=O)Nc1ccc(S(=O)(=O)N2CCCC(C(=O)Nc3ccc(N(C)C)cc3)C2)cc1` (configuration not stated) has an inhibition of -2.4%.
In the case of `C[C@@H]1CN([C@H](C)CO)C(=O)CCCn2nncc2CO[C@@H]1CN(C)S(=O)(=O)c1cccc(C#N)c1`, the inhibition is reported as -5.23%.
Work on `COC(=O)c1c(NC(=S)Nc2ccc(OC)cc2[N+](=O)[O-])sc2c1CCC(C)C2` (configuration not stated) yielded an inhibition of -1.18%.
For `O=C(CSc1nc2ccccc2s1)c1cc2ccccc2oc1=O`, the inhibition was -1.09%.
In the case of `Cc1nnc2sc(-c3cccc(NC(=O)C(C)Oc4ccc(Cl)cc4Cl)c3)nn12` (configuration not stated), the inhibition is reported as 1.75%.
In the case of `COc1ccc(N(CC(=O)Nc2ccc(F)c(F)c2)S(C)(=O)=O)cc1OC`, the inhibition is reported as 0.788%.
In the case of `c1ccc(-n2c(SCc3nc4ccccc4s3)nnc2-c2ccncc2)cc1`, the inhibition is reported as 1.5%.
`CCOC(=O)c1c(NC(=O)C2(C)Cc3ccccc3C(=O)O2)sc2c1CCCC2` (configuration not stated) showed an inhibition of 0.582%.
`CC(C)=CCCC(C)(O)C(O)Cc1cc(C(=O)O)cc(CC=C(C)C)c1O` (configuration not stated) was tested, and the inhibition was -4.79%.
In the case of `O=C(CCn1cnc2ccccc2c1=O)Nc1cccc(C(F)(F)F)c1`, the inhibition is reported as -2.03%.
`CCOc1c(S(=O)(=O)NCc2cccnc2)ccc(Cl)c1Cl` was tested, and the inhibition was 3.15%.
Compound `O=C(Cn1ccc([N+](=O)[O-])n1)NCc1cccs1` has an inhibition of 4.56%.
For `Cc1ccc(-c2nnc(Nc3ccc(C(=O)N(C)C)cc3)c3ccccc23)cc1S(N)(=O)=O`, the inhibition was 1.54%.
Compound `O=C(COc1ccc2c(=O)c(-c3ccccc3)coc2c1)Nc1ccc(F)cc1` has an inhibition of 1.18%.
With `Cc1ccc(-n2c(SCC(=O)Nc3ccc(F)c(F)c3)nnc2-c2cnccn2)cc1` the inhibition was -2.72%.
Work on `Cc1ccc(-c2nc3cc(NC(=O)COc4ccc([N+](=O)[O-])cc4)ccc3o2)cc1C` yielded an inhibition of 0.362%.
For `CCOC(=O)CCSc1nnc2c3ccccc3n(C)c2n1`, the inhibition was 0.466%.
With `COc1ccc(S(=O)(=O)Nc2ccc3c(c2)C(=O)N([C@H](C)CO)C[C@H](C)[C@@H](CN(C)Cc2ccc(-c4ccccc4)cc2)O3)cc1` the inhibition was 2.44%.
`O=c1[nH]nc(-c2ccc(NCc3cccnc3)c([N+](=O)[O-])c2)c2ccccc12` showed an inhibition of 0.832%.
With `CCn1c(SCC(=O)Nc2ccc3c(c2)OCCO3)nnc1-c1ccncc1` the inhibition was 0.907%.
Compound `Cc1noc(C)c1S(=O)(=O)Nc1ccc2c(c1)CC(=O)N([C@@H](C)CO)C[C@H](C)[C@@H](CN(C)S(=O)(=O)c1cn(C)cn1)O2` has an inhibition of 1.65%.
In the case of `O=C(COc1ccc2ccccc2c1Br)NCCN1CCOCC1`, the inhibition is reported as 0.329%.
`Cc1noc(C)c1NC(=O)Nc1ccc2c(c1)C(=O)N([C@H](C)CO)C[C@H](C)[C@@H](CN(C)Cc1ccc3c(c1)OCO3)OCCCC[C@@H](C)O2` gave an inhibition of -1.44%.
`O=C(COc1ccc2oc3c(c2c1)CCCC3)Nc1cccnc1` gave an inhibition of -2.38%.
Work on `CC(=O)Nc1ccc(S(=O)(=O)NC2(C(F)(F)F)C(=O)N(Cc3ccc(F)cc3)C3=C2C(=O)CC(C)(C)C3)cc1` (configuration not stated) yielded an inhibition of -0.346%.
With `Cc1ccccc1OCC(=O)Nc1cc(-c2nc3ccccc3s2)c(Cl)cc1Cl` the inhibition was -0.293%.
`Cc1ccc(S(=O)(=O)N(C)C[C@@H]2Oc3ccc(NC(=O)Nc4ccc(F)cc4)cc3C(=O)N([C@H](C)CO)C[C@@H]2C)cc1` showed an inhibition of -2.65%.
Compound `Cc1cc(C)cc(OCC(=O)Nc2cccc(-c3nnc(-c4ccccc4)o3)c2)c1` has an inhibition of 4.59%.
With `CC(C)CN1C(=O)[C@@]2(Cc3ccccc31)c1ccccc1C(=O)N(C1CCCCC1)[C@H]2c1ccc(CO)cc1` the inhibition was -0.707%.
`Cc1nc2ccccc2n1CC(O)COc1ccc(C2C=CCC2)cc1` (configuration not stated) was tested, and the inhibition was -1.35%.
Work on `CCOC(=O)c1c(NC(=O)CSc2ncn[nH]2)sc2c1CCC2` yielded an inhibition of 3.47%.
`Cc1ccc2nc(-c3ccncc3)cc(C(=O)NCc3ccccn3)c2c1` was tested, and the inhibition was -5.08%.
`CCc1c(O)nc(SCC(=O)Nc2ccc(OC)cc2)n(-c2ccccc2C)c1=O` showed an inhibition of -1.3%.
For `N#Cc1c(NC(=O)C2CC(Cl)=CCC2C(=O)O)sc2c1CCC2` (configuration not stated), the inhibition was -3.84%.
Work on `O=S(=O)(c1ccc(F)cc1)c1nc(-c2ccccc2Cl)oc1NCc1ccco1` yielded an inhibition of 4.44%.
Compound `S=c1cc(-c2ccccc2)oc(-c2ccccc2)c1` has an inhibition of 9.05%.
For `O=C(CSc1nc2sc3c(c2c(=O)[nH]1)CCC3)Nc1ccccc1C(F)(F)F`, the inhibition was -3.77%.
Work on `O=C(CSc1nnc(-c2cccs2)n1-c1ccccc1Cl)Nc1cccc(C(=O)O)c1` yielded an inhibition of -0.392%.
In the case of `Cc1ccc([N+](=O)[O-])cc1NC(=O)CSc1nnc(-c2ccncc2)n1C`, the inhibition is reported as -0.493%.
`Cc1ccc(NC(=O)CSc2ncnc3sc(C)c(C)c23)cc1` was tested, and the inhibition was 5.19%.
For `COC(=O)c1cc(OC)c(OC)cc1NC(=O)COc1ccc(Cl)cc1`, the inhibition was -1.45%.
Work on `COc1cccc(-c2cnc3c(c2)C(=O)N([C@H](C)CO)C[C@H](C)[C@H](CN(C)Cc2ccncc2)O3)c1` yielded an inhibition of -1.09%.
`O=C(CSc1nnc2c(n1)[nH]c1ccccc12)Nc1cccc(C(F)(F)F)c1` showed an inhibition of 0.0503%.
In the case of `CCOC(=O)C(C)Sc1ncnc2c1sc1nc(N3CCOCC3)c3c(c12)CC(C)(C)OC3` (configuration not stated), the inhibition is reported as -0.767%.
With `COc1ccc(CCNC(=S)Nc2c(C)n(C)n(-c3ccccc3)c2=O)cc1OC` the inhibition was 0.317%.
Compound `CC(C)S(=O)(=O)NCC1CCN(Cc2cccc(OCCO)c2)CC1` has an inhibition of -4.57%.
Compound `COc1ccc(NC(=O)CSc2nnc(-c3ccc(Br)cc3)n2C)cc1` has an inhibition of -2.11%.
Compound `Cc1ccc(-c2ccc(CCC(=O)O)n2-c2ccc(C(N)=O)cc2)cc1` has an inhibition of -3.89%.
In the case of `O=C(CC(NC1CCCC1)C(=O)O)Nc1cccc(Cl)c1` (configuration not stated), the inhibition is reported as -4.61%.
Compound `CC(=O)OC[C@H]1O[C@@H](Oc2c(-c3ccc(O)c(O)c3)oc3cc(O)cc(O)c3c2=O)[C@H](O)[C@@H](O)[C@@H]1O` has an inhibition of 6.14%.
Compound `COc1ccc(NC(=O)COc2cc(C)c(Br)c(C)c2)c([N+](=O)[O-])c1` has an inhibition of -1.64%.
In the case of `C=CCN1C(=O)[C@]2(O[C@H](CCn3cc(CCO)nn3)[C@@H]([Si](C)(C)c3ccc(OC)cc3)[C@@H]2C)c2cc(N3CCOC3=O)ccc21`, the inhibition is reported as -0.0517%.
`Cc1cc(Cl)ccc1NC(=O)CN(c1ccc(Cl)c(Cl)c1)S(C)(=O)=O` gave an inhibition of -1.61%.
Compound `COC(=O)c1cc(NC(=O)Cc2ccccc2[N+](=O)[O-])ccc1Cl` has an inhibition of 1.83%.
`c1ccc(Cn2c3ccccc3c3nnc(SCc4ccc5nonc5c4)nc32)cc1` was tested, and the inhibition was 2.04%.

From PubChem BioAssay AID2322 (Broad Institute, 2010)
